An excerpt weighted towards active compounds, which were near 17% of everything screened.
TDP1 cell CPT: DT40-hTDP1 cell growth loss with CPT; Potency, µM (doses to about 46.2 µM), most hits filed as inhibitors; 420,000 compounds, 12% hits; chicken DT40 Tdp1-/-;hTDP1 cells + 20 nM CPT, ATP luminescence, 48 h; note: nearly all actives have a fitted effect of over 55% in size
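Cell growth measured by CellTiter-Glo luminescence after a minimum 48 h, 37 C compound exposure with 20 nM CPT in Tdp1-knockout DT40 cells stably expressing hTDP1, seeded 400/well; qHTS titration format.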
ATXN2 expr inh: reduces ATXN2 reporter expression in HEK-293 cells. Potency, µM (series often up to 57 µM), most hits filed as inhibitors. 360,000 compounds, 0.72% hits. HEK-293 ATXN2-luciferase reporter, luminescence, 24 h. AID 1745845; note: nearly all actives have a fitted effect of over 55% in size
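qHTS (up to 57 uM final) was run with 24 h compound exposure of reporter cells at 37 °C. Each well was multiplexed: SteadyGlo luminescence measured ATXN2-luciferase expression after a fluorogenic Gly-Phe-AFC viability readout (25 uM final).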
TGFb inhibitor: blocks TGF-b signaling; HepG2 CAGA-GFP TGF-b/SMAD3 reporter, GFP fluorescence, 18 h; TGF-beta stimulated, 500 pg/mL final; Potency, µM (top dose mostly 46.1 µM), most hits filed as inhibitors; 410,000 compounds, 1.2% hits; AID 588855; note: nearly all actives have a fitted effect of over 65% in size
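Smad-responsive CAGA-GFP expression was quantified in HEPG2 cells exposed to compounds and 500 pg/mL final TGF-beta for 18 h at 37 degrees C; unstimulated wells defined full inhibition.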
DT40 TDP1 no CPT: qHTS for Inhibitors of human tyrosyl-DNA phosphodiesterase 1 (TDP1): qHTS in cells in absence of CPT; 420,000 compounds, 15% hits; AID 686978, 2013; Potency, µM (doses to about 46.2 µM), most hits filed as inhibitors; DT40 Tdp1-/- hTDP1 cells, no CPT, ATP luminescence, 48 h; note: nearly all actives have a fitted effect of over 55% in size
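Chicken DT40 Tdp1-/- cells complemented with human TDP1, screened without camptothecin (DMSO vehicle only), 400 cells/well. Compounds pin-transferred, cells incubated at 37 °C for at least 48 hr. Growth read as ATP-dependent luminescence (CellTiter-Glo, 30 min at RT).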
HepG2 viability: kills HepG2 cells in TGF-b inhibitor counter-screen; HepG2 CAGA-GFP viability, ATP luminescence, 18 h; Potency, µM (titrated, usually from 46.1 µM), actives largely listed as cytotoxic; 410,000 compounds, 0.76% hits; AID 588856
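CellTiter-Glo luminescence gave cytotoxicity after 18 hours at 37 degrees C. The cells were HepG2 CAGA-GFP in 1% FBS DMEM, stimulated with 500 pg/mL TGF-beta after compound addition. %Activity was normalised to no-cell wells (complete cell-killing) and DMSO (no toxicity), and curves were fitted and classified.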
ATXN viability: reduces viability in counter-screen for ATXN expression inhibitors. S2 cells (HEK-293 line with an ATXN2-luciferase reporter) viability, CellTiter-Fluor protease fluorescence, 24 h. Potency, µM (doses to about 56.7 µM), actives largely listed as cytotoxic. 400,000 compounds, 0.49% hits; note: nearly all actives have a fitted effect of over 40% in size
Hits are given with their value; - = inactive; ? = inconclusive; . = no result given; [ ] = remark or other dose. Calls come from the whole dose curve; as a rule, active = well fitted curve in the direction sought with a large enough effect; inconclusive = small, poorly fitted or top-dose-only effect, or another doubt; inactive = no such curve, though single readings can be large; an effect the other way counts as inactive or inconclusive.

SMILES | TDP1 cell CPT | ATXN2 expr inh | TGFb inhibitor | DT40 TDP1 no CPT | HepG2 viability | ATXN viability
COCc1ccc(C(=O)N2CCCC(C(=O)c3ccc(SC)cc3)C2)s1 (stereo not given) | ? | - | - | ? | - | -
COc1cccc(NC(=O)Nc2ccc3nc(N4CCN(C)CC4)cc(C)c3c2)c1 | ? | - | ? | 14.6µM | - | ?
COc1ccc(Cl)cc1NC(=O)CN1C(=O)C(C)(C)c2cc(S(=O)(=O)N3CCCCC3)ccc21 | ? | - | - | ? | - | ?
CC(C)N(Cc1nccn1C)C(=O)c1cc(COc2cccc(C(F)(F)F)c2)on1 | 16.4µM | - | ? | 13µM | - | -
NC(=O)C1CC(=O)N(c2ccc(OCc3ccc(Cl)c(Cl)c3)cc2)C1 (stereo not given) | 23µM | . | - | ? | - | -
CCOCCCN(CC(=O)NC1CCCC1)C(=O)C(=O)Nc1ccc2c(c1)OCCO2 | - | - | - | - | - | ?
Cc1c(NC(=O)CN2CCCC(C)C2)ccc2nsnc12 (stereo not given) | - | - | - | - | - | -
COc1cccc(CNc2ccc3[nH]c(=O)[nH]c3c2)c1OCc1ccc(F)cc1 | - | - | - | ? | - | -
COc1cc2c(oc(=O)c3cc(C)cc(OC)c32)c2c(C3OC(C)C(O)C(C)(O)C3O)ccc(O)c12 (stereo not given) | 1.5µM | - | 7.1µM | 1.5µM | - | ?
CCCCC1=CC2=CC(=O)C(C)(OC(=O)CC)C(=O)C2=CN1CCc1ccc(Br)cc1 (stereo not given) | ? | - | - | ? | - | ?
CCN(CC)S(=O)(=O)c1cc(C(=O)Oc2cccc(-c3cnc4ccccc4n3)c2)ccc1OC | ? | - | - | 20.6µM | - | -
COc1ccccc1C1CCN(c2ccc(CO)cc2[N+](=O)[O-])CC1 | ? | - | ? | 16µM | - | -
O=c1cc(C(F)(F)F)[nH]c2ccc(OC(F)(F)F)cc12 | 21µM | ? | ? | 13µM | - | -
O=C(Nc1ccccc1-c1nc2ccccc2[nH]1)c1ccc(N2C(=O)CCC2=O)cc1 | ? | - | - | 9.2µM | - | -
Cc1ccc(NC(=O)CSc2ccc(C(N)=O)cc2[N+](=O)[O-])cc1C | 10.3µM | - | - | 16.4µM | - | -
COc1cc2c(cc1NC(=O)C(c1ccccc1)c1ccccc1)CCCC2 | ? | - | ? | 11.6µM | - | -
CCOCCCNC(=O)C(NC(=O)C1CCC(=O)N1)c1ccc(C)cc1 (stereo not given) | - | - | - | - | - | -
CC(=O)N1c2ccc(S(=O)(=O)NCCC(=O)Nc3ccc(C)c(Cl)c3)cc2CC1C (stereo not given) | 15µM | - | ? | 13µM | - | -
CCOC(=O)Cc1ccc(NC(=O)NCc2ccc3c(c2)CCN3C(=O)CC)cc1 | - | - | - | - | - | -
Cc1ccc(Cn2c(C(C)Nc3nc(-c4ccc(F)cc4)cs3)nc3cc(C(=O)NCCCO)ccc32)cc1 (stereo not given) | ? | - | ? | ? | - | ?
Cc1ccc(Nc2nc(C)cc(C)c2C(N)=O)c(C)c1 | ? | . | ? | 6.5µM | - | -
Cc1ccc(C(=O)N2NC(c3ccc(F)cc3)C3C(=O)N(c4ccc(C)c(C)c4)C(=O)C32)cc1 (stereo not given) | - | - | - | - | - | -
Cc1ccc(-c2cc3nc(NCCc4ccncc4)n(C)c(=O)c3s2)cc1 | 23µM | - | ? | ? | - | ?
CCOc1ccccc1N1CC(C(=O)N(CC)CC(=O)Nc2ccc3c(c2)OCCO3)CC1=O (stereo not given) | ? | - | - | - | - | -
CCCN(CCC)C(=O)CSc1nc2n[nH]c(C)c2c(=N)n1-c1ccc(OCC)cc1 | ? | - | ? | ? | - | -
SMILES | TDP1 cell CPT | ATXN2 expr inh | TGFb inhibitor | DT40 TDP1 no CPT | HepG2 viability | ATXN viability
Cc1ccc(C)c(OCc2cc(C(=O)N3CCN(c4ccccc4C)CC3C)no2)c1 (stereo not given) | ? | - | - | ? | - | -
Cc1cc(C)n(-c2ccc(C(=O)Nc3ccc(S(=O)(=O)N(C)C)cc3)cc2)n1 | ? | ? | - | 23.1µM | - | ?
Cc1ccc(N(CC(O)CN2CCCCC2)S(=O)(=O)c2ccc(C)cc2)cc1 (stereo not given) | - | - | - | - | - | -
Cc1scc(C(=O)N/N=C/c2ccc(Cl)s2)c1C | ? | - | - | 16µM | - | -
Cc1onc(-c2c(F)cccc2Cl)c1C(=O)N1CCCc2ccccc21 | ? | - | - | 18.4µM | - | ?
O=C(c1ccc(OC2CCN(Cc3ccccn3)CC2)cc1)N1CCCCO1 | - | - | - | - | - | ?
Cc1c(C(=O)Nc2cccc(-c3nc4ccccc4s3)c2)oc2ccc(F)cc12 | ? | - | - | 14.6µM | - | -
Cc1nc2cnc(N(C)C)nc2n(CCc2ccccc2)c1=O | 5.17µM | . | . | 8.2µM | . | .
COc1cccc(/C=C/c2ccncc2)c1OC | ? | - | - | 23.1µM | - | -
Cc1ccccc1NC(=O)Cc1nc(COC(=O)c2ccc(Cl)c(S(N)(=O)=O)c2)cs1 | ? | - | - | ? | - | -
COc1ccc(/C=C/C(=O)NC(=S)NNC(=O)c2cc(OC)c(OC)c(OC)c2)cc1 | ? | . | ? | 9.2µM | - | -
CSc1ccc(/C=C/c2ccnc3ccccc23)cc1 | - | . | - | - | - | .
COc1ccc(-c2sc3ccccc3c2-c2ccc(OC)cc2F)cc1 | - | - | . | ? | . | -
C[C@H]1CN([C@@H](C)CO)C(=O)c2cc(-c3cccc(C(=O)N(C)C)c3)cnc2O[C@H]1CN(C)C(=O)Cc1ccccn1 | - | - | - | - | - | -
O=c1cnc2cncnc2n1Cc1ccccc1Cl | 2.31µM | . | . | 1.3µM | . | .
CC(C)CCN(C(=O)Nc1ccccc1)C(C)c1cccs1 (stereo not given) | 21µM | - | - | 18µM | - | -
CCn1c(-c2ccco2)nc2ccccc21 | - | - | - | ? | - | -
CC(C)(C)OC(=O)N1CCC[C@H]1C(=O)Nc1ccc(C#N)cc1 | - | - | - | ? | - | -
Cc1ccc(C(C(=O)NC2CCCCC2)N(Cc2ccccc2)C(=O)Cc2c[nH]c3ccccc23)o1 (stereo not given) | ? | ? | ? | ? | - | ?
CCOc1ncccc1C(=O)Nc1ccc(Cl)c(S(=O)(=O)N2CCCC2)c1 | 20.6µM | - | - | 20.6µM | - | -
CCOc1ccc2oc(C(=O)N(Cc3nnc(-c4ccccc4Cl)o3)C3CC3)c(C)c2c1 | ? | - | - | 23µM | - | -
c1ccc(CSc2nc3ncccc3[nH]2)cc1 | - | . | - | ? | - | .
COc1ccc(CCN2C(=O)C(Oc3ccccc3C)C2c2ccc3c(c2)OCO3)cc1 (stereo not given) | 15µM | - | - | 16µM | - | ?
C/C(=N\NC(=O)c1c(Cl)c(C)nn1C)c1ccc(NC(=O)c2ccncc2)cc1 | ? | - | - | 18µM | - | ?
CN(C)c1ncc2nc(CCc3ccccc3)c(=O)n(CCc3ccccc3)c2n1 | - | . | . | - | . | .
CCOc1cc(/C=C2\C(=O)N(c3ccc(C(N)=O)cc3)N=C2C)ccc1OC(=O)c1cccs1 | 15µM | - | - | 23µM | - | -
